Reference: PMC4336329 (PLoS ONE, 2015)
Out of some 310,000 compounds screened, about 14,000 (4.5%) showed an effect of 50% or more. The effect is printed as a negative number. Many of the other results were omitted from the sample, so strong results are more common in it than they were.

biological target: human ether-à-go-go-related gene (hERG) potassium channel (human, UniProt Q12809); test: primary screen, population patch clamp on CHO cells stably expressing hERG; higher = less effect of the substance
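Note: peak tail current of the secondary pulse compared with the same well before compound.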

human ether-à-go-go-related gene (hERG) potassium channel, sequence (Q12809 whole entry, looked up): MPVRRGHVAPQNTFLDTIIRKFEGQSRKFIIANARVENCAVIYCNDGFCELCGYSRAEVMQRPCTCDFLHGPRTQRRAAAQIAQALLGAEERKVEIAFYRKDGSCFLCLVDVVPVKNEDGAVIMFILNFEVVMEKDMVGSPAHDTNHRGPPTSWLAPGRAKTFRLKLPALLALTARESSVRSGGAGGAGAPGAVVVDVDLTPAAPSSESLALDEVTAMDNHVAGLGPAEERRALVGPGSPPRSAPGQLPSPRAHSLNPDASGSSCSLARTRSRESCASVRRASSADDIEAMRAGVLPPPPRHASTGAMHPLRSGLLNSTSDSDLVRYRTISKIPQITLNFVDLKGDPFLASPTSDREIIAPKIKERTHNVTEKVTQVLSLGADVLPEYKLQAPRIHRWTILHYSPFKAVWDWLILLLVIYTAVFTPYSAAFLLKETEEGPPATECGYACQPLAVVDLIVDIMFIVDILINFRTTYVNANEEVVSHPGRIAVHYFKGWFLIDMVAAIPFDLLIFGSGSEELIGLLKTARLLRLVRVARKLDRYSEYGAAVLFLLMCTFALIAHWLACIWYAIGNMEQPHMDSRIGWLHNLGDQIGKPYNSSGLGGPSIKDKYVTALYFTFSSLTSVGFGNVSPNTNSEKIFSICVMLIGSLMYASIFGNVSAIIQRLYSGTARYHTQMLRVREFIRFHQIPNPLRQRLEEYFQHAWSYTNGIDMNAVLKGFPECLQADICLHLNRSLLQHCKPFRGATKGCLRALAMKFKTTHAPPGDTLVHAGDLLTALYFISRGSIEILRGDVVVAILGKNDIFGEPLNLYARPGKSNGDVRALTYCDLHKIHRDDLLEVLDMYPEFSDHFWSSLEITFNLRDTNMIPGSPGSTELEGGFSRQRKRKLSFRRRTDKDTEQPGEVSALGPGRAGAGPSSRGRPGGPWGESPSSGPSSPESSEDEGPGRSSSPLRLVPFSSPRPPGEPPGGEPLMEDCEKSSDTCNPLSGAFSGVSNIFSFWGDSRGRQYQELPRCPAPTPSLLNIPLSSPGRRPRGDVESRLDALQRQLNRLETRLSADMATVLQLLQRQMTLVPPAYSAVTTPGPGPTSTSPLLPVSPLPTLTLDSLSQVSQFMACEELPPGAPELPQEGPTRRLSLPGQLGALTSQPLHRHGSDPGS

SMILES	hERG current change (%, negative = inhibition) at 10uM
CCN1CCN(C(CNS(=O)(=O)c2ccccc2)c2cccnc2)CC1 (centres unmarked)	-39.2%
CCc1ccc(-c2cc(C)no2)cc1S(=O)(=O)N1CCN(c2ccc(C(C)=O)cc2)CC1	-4.32%
COc1cccc(C(=O)Nc2ccc(-n3nncc3C(C)(C)C)cc2)c1	-60.5%
O=C(NC1CC2CCCC(C1)N2Cc1ccccc1)c1ccc([N+](=O)[O-])cc1 (centres unmarked)	-81%
O=C(Cc1ccsc1)NCc1ccccc1F	17.1%
O=C(NCc1ccc(-c2nc3ccccc3s2)cc1)c1cc2ccccc2o1	-1.71%
Cc1cc(C)c(-n2c(C)cc(/C=C3/NC(=O)NC3=O)c2C)c(C)c1	-9.75%
Cn1cccc1C(=O)NC(=O)COC(=O)CCNS(=O)(=O)c1cccc(C(F)(F)F)c1	-52.4%
O=C1CSC(c2ccccc2)N1CC(O)c1ccc([N+](=O)[O-])cc1 (centres unmarked)	-12.1%
COc1cc(NC(=O)CCc2nnc3ccc(N4CCN(c5cccc(OC)c5)CC4)nn23)cc(OC)c1	7.07%
CCCCn1c(=O)[nH]c(=O)c2c1nc(-c1ccc(-c3ccc(F)cc3)o1)n2C	-55%
N#CCCS(=O)(=O)c1nnnn1-c1ccccc1	-18.7%
CCOC(=O)c1sc(NC(=O)COc2ccc3c(c2)OCO3)nc1C	7.47%
COC(=O)c1ccc(CN(c2ccccn2)S(=O)(=O)c2ccccc2)cc1	14.1%
CS(=O)(=O)N(Cc1ccccc1)c1ccccc1C(=O)N1CCN(c2ccccc2)CC1	-46.6%
COc1ccc(CNC(=O)c2ccc3c(c2)N(C)CCS3)cc1	-2.44%
CC(=O)c1cccc(NS(=O)(=O)c2ccc3c(c2)oc(=O)n3C)c1	-6.14%
COc1ccc(CC(=O)NCc2nnc(SCC(=O)c3ccc(OC)cc3)n2C)cc1	-3.61%
O=C(NCc1ccc(Cl)c(Cl)c1)c1ccc2c(c1)OCO2	-10.7%
Cc1cccc(-c2nc(CSCC(=O)N3CCN(c4ccccn4)CC3)c(C)o2)c1	-41.2%
Cc1cc(C(=O)N2CCCC(N3CCN(c4cccc(C(F)(F)F)c4)CC3)C2)n[nH]1 (centres unmarked)	-53.2%
COc1ccc(-n2ncc3c2CC(C)(C)CC3NC(=O)CCn2cncn2)cc1 (centres unmarked)	-42.2%

SMILES	hERG current change (%, negative = inhibition) at 10uM
COc1ccc(C2=NN(CCC(=O)NCc3ccc4c(c3)OCO4)C(=O)CC2)cc1	-18.8%
O=C(c1cccc(S(=O)(=O)N2CCCCCC2)c1)N1CCN(c2ccccc2)CC1	-68.8%
Br.CCOc1ccccc1OCC(=O)NN1Cc2ccccc2C1=N	-73.5%
COc1ccccc1N1CCN(C(=O)c2sc3nc(-c4ccccc4)cn3c2C)CC1	-35%
Cn1cnc2cc(NCc3ccc(Cl)cc3)ccc21	-18.3%
CC(C)(C)c1ccc(S(=O)(=O)n2c(CN3CCOCC3)nc3ccccc32)cc1	3.73%
CC1CCN(CCCNC(=O)Cn2ncc3c([nH]c4ccccc43)c2=O)CC1	9.35%
Nc1ccncc1	5%
O=C(Nc1ccc(N2CCN(C(=O)C3CC3)CC2)cc1)c1cccs1	2.17%
O=C(Nc1ccccc1OC(F)F)C1CCCN1C(=O)c1cccs1 (centres unmarked)	1.98%
Cc1cc(Br)ccc1OCC(=O)N1CCCCCC1	-12.1%
O=C(NCc1ccc(Cl)cc1)C(=O)Nc1nccs1	20.7%
CCc1nn(C(C)C(=O)N2CCN(c3ccccc3)CC2)c(=O)c2cc3occc3n12 (centres unmarked)	-25.3%
CN1CCN(CCCCOc2ccccc2-c2ccccc2)CC1.O=C(O)C(=O)O	-38.2%
CCCCOc1ccc(C(=O)Nc2ccc(N3CCN(C)CC3)cc2)cc1	-10.2%
Cc1ccc(OCC(=O)NCC(=O)Nc2ccc(F)c(F)c2F)c([N+](=O)[O-])n1	-34.4%
Cc1ccc2nc(N/C(=N/S(=O)(=O)c3cccs3)c3ccccc3Cl)sc2c1	-7.11%
Cc1oc(S(=O)(=O)N2CCOCC2)cc1C(=O)Nc1ccc(F)cc1	-6.29%
CC(=O)Nc1nc(-c2ccc(Cl)cc2)nc(C)c1C(C)=O	-19.8%
Cn1ncc(Cl)c1C(=O)NCc1ccc(Cl)cc1	-13.3%
CCN(CC)c1ncnc2scc(C3COc4ccccc4O3)c12 (centres unmarked)	-8.77%
CN1CCN(C(=O)C2=C[C@@H](c3ccccc3)C[C@@H](OCCCCO)O2)CC1	-6.11%

SMILES	hERG current change (%, negative = inhibition) at 10uM
CCO.NCCc1c[nH]c2ccc(C(N)=O)cc12.O=C([O-])/C=C\C(=O)[O-]	11.6%
COc1ccccc1/C=N/NC(=O)c1cccc(NC(=O)c2ccccc2C)c1	-4.64%
COc1ccc2oc(C(=O)OCC(=O)N3C(C)CCCC3C)c(C)c2c1 (centres unmarked)	-14.8%
Cc1oc(-c2ccc(Cl)cc2)nc1CN1CCCC(C(=O)NC2CC2)C1 (centres unmarked)	-81.3%
Cc1ccc(OCCCCN2CCC(C)CC2)cc1.O=C(O)C(=O)O	-23.4%
CCc1ccc(-c2csc3[n+]2CCN3C(C)=O)cc1.[Br-]	-29.1%
COC(=O)c1ccc(CN2CCN(Cc3ccc(F)cc3)C(CCO)C2)cc1 (centres unmarked)	10.1%
O=C(COc1ccc(F)cc1)N(Cc1ccco1)C1CCS(=O)(=O)C1 (centres unmarked)	-28.4%
CC1CCCC(C)N1CC(O)COCC1COc2ccccc2O1.Cl (centres unmarked)	-15.8%
Cc1ccc(N)cc1CN1CCCC1=O	2.15%
Cc1cc(C(F)F)n2nc(C(=O)Nc3ccc(S(=O)(=O)NC45CC6CC(CC(C6)C4)C5)cc3)nc2n1	-8.28%
CC(C)CN1C2CCCC1CC(NC(=O)c1ccc([N+](=O)[O-])cc1)C2 (centres unmarked)	-78.3%
COc1ccccc1CCNC(=O)CN1C(=O)NC2(CCCC2)C1=O	-9.26%
Cl.OCCNc1nc(Nc2ccc(Cl)c(Cl)c2)nc2ccccc12	14.5%
CC1(C)CC(=O)C2=C(C1)c1c(ccc3ccccc13)NC2c1ccco1 (centres unmarked)	14.1%
Cc1nn(-c2ccccc2)c(Cl)c1/C=N\NC(=O)c1cnccn1	-5%
O=c1[nH]c(=S)n(CCC2=CCCCC2)c(O)c1C=NC1CCN(Cc2ccccc2)CC1	-55%
CC(OC(=O)CCCOc1ccccc1)C(=O)NC(N)=O (centres unmarked)	9%
COc1ccc(CCNC(=O)C2CCN(S(=O)(=O)c3ccc(C)cc3)CC2)cc1	0.741%
COc1ccc(CNC(=O)CN2CCN(c3ccccc3O)CC2)cc1OC	12.6%
O=C1C2C3C=CC(C4CC34)C2C(=O)N1c1cccc2ccccc12 (centres unmarked)	-0.113%
CSCC[C@H](NC(=O)OC(C)(C)C)c1nnc(SCC(=O)Nc2ccc(C)cc2C)o1	-50.1%

SMILES	hERG current change (%, negative = inhibition) at 10uM
O=C(CN1C(=O)S/C(=C\c2ccc(C(=O)O)cc2)C1=O)Nc1ccccc1	19%
Cc1ccc(Nc2nc(NCCO)c3ccccc3n2)cc1C.Cl	-52.4%
CCN(CC)C(=O)Cn1cc(C(=O)C(=O)N2CCN(c3ccccc3)CC2)c2ccccc21	-0.908%
O=C(O)c1cccc(N2C(=O)c3cccc4cccc(c34)C2=O)c1	12.7%
CCC(C)NC(=O)c1cn(CCOC)c(=O)c2c1c1ccccc1n2C (centres unmarked)	20.4%
CN(C)c1ccc(/C=C2\SC(N3CCCCC3)=NC2=O)cc1	-21.8%
O=C(Nc1nnc(-c2ccccc2Cl)s1)c1ccccc1F	10.9%
O=C(NC1CC2CCCC(C1)N2C(=O)NC1CCCCC1)c1ccc(F)cc1 (centres unmarked)	4.98%
Cc1cccc(Cl)c1NC(=O)N1CCN(c2ccnc3cc(Cl)ccc23)CC1	-16.8%
CCCc1nc2ccccc2[nH]1	24.6%
COc1ccc(/C=N/N=C/c2c[nH]c(=O)c(C#N)c2Nc2ccccc2)cc1	5.81%
O=C(CN1C(=O)C2CC=CCC2C1=O)Nc1ccccc1N1CCCC1 (centres unmarked)	6.41%
O=[N+]([O-])c1ccc(C(O)CN2CCN(Cc3ccccc3)CC2)cc1 (centres unmarked)	-73.4%
Cc1cccn2c(Nc3ccccc3)c(-c3ccccn3)nc12	1.81%
OCCC1CN(Cc2cccn2-c2ccccn2)CCN1Cc1ccccc1 (centres unmarked)	-76.5%
COc1ccc(Cn2nnnc2CN2CCN(c3ccc(OC)cc3)CC2)cc1	-3.66%
Cc1cc(N2CCN(Cc3nc(-c4ccc(Cl)cc4)oc3C)CC2)cc(C)n1	-68.8%
CN(Cc1ccc(F)cc1)C(=O)c1cccc(OC2CCN(C3CCCC3)CC2)c1	-61%
COc1ccc(N(CC(=O)NC2CCCC2)C(=O)c2ccc(C)s2)cc1OC	15.8%
CCn1c(=O)c(C(=O)CN(C)Cc2cccc(OC)c2OC)c(N)n(Cc2ccccc2)c1=O	-50.3%
